Results published in the OligoGym collection.

Each sequence was assayed against AGAP3 (assay: pooled miR-30 sensor sort-seq; sequence = guide strand). Details: shRNA.
Also: reference of the scale not given here.

Sequence	sensor-assay potency score (higher = more potent)
TCGCAGTCGATACAAAAGCTGT	-1.8
ATACTTCTTCTTCCACTCCTTG	-0.733
TCTGCTGTCGTCGATAACCCGG	-1.3
TTCATCTCGGATCAGCAGCAGG	-1.26
TGGAACTGAGTACCTCAGCTGG	-1.58
TTGTACACCGTCTGGAAACTGA	-0.718
TACACAAACATAAATATTCCAA	-0.597
TACCAGATGAGCAGCTGCGTGA	-0.56
TTAAGCTCCGGTACGGAGCGGC	-0.14
TTCCCTGGCACTTTCACCGTTG	-0.316
TACTTCTTCTTCCACTCCTTGT	-0.51
ATTGGGTGCATCGCAGTCGATA	-1.38

Each sequence was assayed against AGBL5 in the same assay as above. Details: shRNA.

Sequence	sensor-assay potency score (higher = more potent)
TTTCAGCACAGTCTGGTCGGGT	-0.447
TTGTAGTTGCATTCAAGTGTGT	0.25
AATAGTTCCACAGTGTATCTGG	0.759
ATCTACACGAAGTCCATCCAGA	-1.07
TTGCATTCAAGTGTGTAGCTGT	0.765
TTCTTCTCTGAGAAATTGCAGC	-0.823
TTCCGTTTCAGCACAGTCTGGT	0.615
TTGTAGATTGCAACACGGCCGC	-0.607
TTGAAGACAAAGCTAGATGGAG	-0.419
TTTAGGGACAAAACAAACCTCA	-0.454
TTTGGAAGCATGTCCATGCAGG	-0.608
TAGATTAGTAAGGCTGCTGTGC	-0.537

These sequences were tested against AGPAT6 in the same assay as above. Details: shRNA.

Sequence	sensor-assay potency score (higher = more potent)
TATTGATGCAGGTTCCTTCTGG	-0.00526
TAAGTGAACATGTTTACTCATG	-1.14
TCTCTTTGATCTCTTCTTCTAG	-0.219
TTTTTGAACATCATCACCGATG	-0.209
TTCATCTGCCTCTCTAGTCATG	-1.09
AAGATGATCACATCGATCGGTG	-0.372
TTCTAGTGAAGTGGGATCCTTT	-0.0261
TTGAACATCATCACCGATGTAT	0.749
TCTTCTTCTAGTGAAGTGGGAT	-0.236
TACTACTACCACTTCGACGAAT	-0.506
ATACTTGATAGCAACAGGGTAA	-0.725
TTGATCTCTTCTTCTAGTGAAG	-1.1
